Assay results taken from ChEMBL document CHEMBL1157539, “Thousands of chemical starting points for antimalarial lead identification” (Nature, 2010).

Columns and labels:
Format in all cases: functional
[1] = test system: Plasmodium falciparum; assay: GSK_TCMDC: Inhibition of Plasmodium falciparum 3D7 in whole red blood cells, using parasite LDH activity as an index of growth. Test compounds present at 2uM
[2] = test system: Plasmodium falciparum; assay: GSK_TCMDC: Inhibition of Plasmodium falciparum Dd2 in whole red blood cells, using parasite LDH activity as an index of growth. Test compounds present at 2uM
[3] = test system: HepG2; assay: GSK_TCMDC: Percent inhibition of human HepG2 cell line. Test compounds present at 10uM.

SMILES | Inhibition [1] | Inhibition [2] | Inhibition [3]
Cc1[nH]c2ccccc2c1CC1CCN(CC2CCN(C(=O)/C=C/c3ccc(Cl)c(Cl)c3)CC2)CC1 | 92% | 14% | 34%
CCCNS(=O)(=O)c1ccc(NC(=O)C(C)Oc2ccc([N+](=O)[O-])cc2)cc1 (stereo not drawn) | 100% | 37% | 3%
O=C(Nc1nc(-c2ccccn2)cs1)c1ccc(Br)s1 | 96% | 84% | 40%
O=C(NCc1ccc(F)cc1)Nc1ccc(-c2cccc(-c3nc4cc(F)ccc4[nH]3)c2)cc1 | 100% | 99% | 31%
O=C(Nc1cccc(CN2CCCN(Cc3ncc[nH]3)CC2)c1)c1cc2ccccc2s1.O=C(O)C(F)(F)F | 99% | 35% | 22%
CN(Cc1c(Cl)cnn1C)S(=O)(=O)c1ccc2ccccc2c1 | 94% | 36% | 7%
O=C(Nc1cccc(CN2CCCN(CC3CCCCC3)CC2)c1)c1cc2ccccc2s1.O=C(O)C(F)(F)F | 96% | 15% | 29%
CC(C)CCNC(=O)C1Cc2c([nH]c3cc(Cl)ccc23)C2(CCN(CCc3ccccc3)CC2)N1 (stereo not drawn) | 100% | 55% | 17%
O=C(O)C(F)(F)F.c1cc(CN2CCC(CCN3CCCCC3)CC2)cc(-c2csc(-c3nc4ccccc4[nH]3)c2)c1 | 99% | 99% | 89%
CCCC(C)c1cnc2nc(N)nc(N)c2c1C (stereo not drawn) | 95% | 1% | 67%
O=C(Nc1ccc(OC2CCN(Cc3ccc(F)cc3)C2)c(Cl)c1)c1ccccc1.O=C(O)C(F)(F)F (stereo not drawn) | 91% | 86% | 11%
CCOc1ccc2c(=NN=Cc3cccc(OC)c3OC)cc(C)[nH]c2c1 | 100% | 85% | 4%
Cl.N=C(N)Nc1ccc(NC(=O)Nc2ccc(NC(=N)N)cc2)cc1 | 85% | 74% | 0%
Cl.Cn1c(/C=C/C(=O)NC2CCC(CCN3CCc4ccc(C#N)cc4CC3)CC2)cc2ccccc21 (stereo not drawn) | 100% | 29% | 15%
COc1ccccc1C1CCN(C2CCC(NC(=O)/C=C/c3cc(C(F)(F)F)ccc3F)CC2)CC1 (stereo not drawn) | 97% | 32% | 39%
COc1cc(C)nc2ccc(NC(=O)Nc3ccc4nc(C)cc(OC)c4c3)cc12 | 100% | 83% | 79%

SMILES | Inhibition [1] | Inhibition [2] | Inhibition [3]
Cn1cc(CCNc2ccnc(NCCc3coc4ccccc34)n2)c2ccccc21 | 87% | 28% | 26%
CCC(C(=O)Nc1ccccc1)n1nc(-c2ccc(C)c(S(=O)(=O)N3CCCCC3)c2)ccc1=O (stereo not drawn) | 85% | 67% | 0%
CN1CCCC(CN2CCN(Cc3ccc(-c4ccc(-c5nc6ccccc6[nH]5)cc4)cc3)CC2)C1.O=C(O)C(F)(F)F (stereo not drawn) | 100% | 100% | 69%
COc1ccc(CN(C)CCOc2ccc(NC(=O)c3cccc4c(=O)cc(-c5ccccc5)[nH]c34)cc2)cc1OC | 98% | 44% | 13%
CC(C)Cc1ccc(N2CCN(CCCCNC(=O)c3ccc(NC(=O)c4cc(C(F)(F)F)cc(C(F)(F)F)c4)cc3)CC2)cc1 | 100% | 100% | 15%
CCN(c1ccccc1)S(=O)(=O)c1ccc(OC)c(NC(=O)c2cccc(C(F)(F)F)c2)c1 | 90% | 70% | 9%
CC(=O)O.Nc1nc(N)c2cc3ccc(OCc4ccccc4)cc3nc2n1 | 100% | 75% | 78%
CCc1ccc(CN2CCC(NC(=O)c3cc(-c4ccc(N(C)C)cc4)cs3)C2)cc1.O=C(O)C(F)(F)F (stereo not drawn) | 90% | 7% | 29%
C=CCn1cc(C2CCN(CCCCNC(=O)c3sc(-c4ccc(C(F)(F)F)cc4)nc3CO)CC2)c2cc(OC)ccc21 | 91% | 4% | 40%
COc1ccc(-c2cnc(N)c(-c3nc4cc(Br)ccc4[nH]3)c2)cc1.O=C(O)C(F)(F)F | 100% | 3% | 42%
Cc1ccc(NC(=O)c2ccc(CN3CCCN(Cc4cccc(O)c4)CC3)cc2)cc1C.O=C(O)C(F)(F)F | 98% | 25% | 33%
Cc1cccc(NC(c2cccs2)c2c(NC(=O)c3ccccc3)sc(C)c2C)n1 (stereo not drawn) | 88% | 80% | 0%
CCn1c(Sc2ccc(C#N)c([N+](=O)[O-])c2)nnc1-c1cccc(Cl)c1 | 95% | 88% | 0%
CS(=O)(=O)c1cccc(-c2ccc3oc(C(N)=O)c(NC(=O)c4cccs4)c3c2)c1 | 86% | 77% | 11%
O=C(NCCN1CCCC1)c1ccc(-c2ccc(-c3nc4ccccc4[nH]3)s2)cc1 | 92% | 3% | 22%
